According to publication PMC11062922 (Nature Chemical Biology, 2023):
Read-outs that look alike come from different tables or passages of the source.

Assays:
RET = conditions: read-out: apparent Kd, n = 1
RPS6KA4 = conditions: read-out: apparent Kd, n = 1
[1] = compound concentrations:100 nM and 1000 nM (sheet 'Lestaurtinib' of Supplementary Table 1),run:Lestaurtinib_02438_R1,Plate:MR008
[2] = compound concentrations:100 nM and 1000 nM (sheet 'Lestaurtinib' of Supplementary Table 1),run:Lestaurtinib_02438_R3,Plate:MR008
[3] = compound concentrations:100 nM and 1000 nM (sheet 'Lestaurtinib' of Supplementary Table 1),run:Lestaurtinib_02443_R1,Plate:MR009
[4] = compound concentrations:100 nM and 1000 nM (sheet 'Lestaurtinib' of Supplementary Table 1),run:Lestaurtinib_02473_R3,Plate:MR010
[5] = compound concentrations:100 nM and 1000 nM (sheet 'Lestaurtinib' of Supplementary Table 1),run:Lestaurtinib_02482_R3,Plate:MR011
[6] = compound concentrations:100 nM and 1000 nM (sheet 'Lestaurtinib' of Supplementary Table 1),run:Lestaurtinib_02487_R2,Plate:MR012
[7] = compound concentrations:100 nM and 1000 nM (sheet 'Lestaurtinib' of Supplementary Table 1),run:Lestaurtinib_02487_R3,Plate:MR012
[8] = compound concentrations:100 nM and 1000 nM (sheet 'Lestaurtinib' of Supplementary Table 1),run:Lestaurtinib_02496_R1,Plate:MR013
[9] = compound concentrations:100 nM and 1000 nM (sheet 'Lestaurtinib' of Supplementary Table 1),run:Lestaurtinib_02566_R1,Plate:MR014
[10] = compound concentrations:100 nM and 1000 nM (sheet 'Lestaurtinib' of Supplementary Table 1),run:Lestaurtinib_02577_R1,Plate:MR016
[11] = compound concentrations:100 nM and 1000 nM (sheet 'Lestaurtinib' of Supplementary Table 1),run:Lestaurtinib_02584_R3,Plate:MR017
[12] = compound concentrations:100 nM and 1000 nM (sheet 'Lestaurtinib' of Supplementary Table 1),run:Lestaurtinib_02601_R2,Plate:MR018

Substance: Lestaurtinib
- potency estimated from few doses (RET; compound concentrations:100 nM and 1000 nM (sheet 'Lestaurtinib' of Supplementary Table 1),run:Lestaurtinib_02437_R2,Plate:MR007): 146 nM
- potency estimated from few doses (RET; compound concentrations:100 nM and 1000 nM (sheet 'Lestaurtinib' of Supplementary Table 1),run:Lestaurtinib_02437_R3,Plate:MR007): 23.5 nM
- potency estimated from few doses (RET; [1]): 279 nM
- potency estimated from few doses (RET; compound concentrations:100 nM and 1000 nM (sheet 'Lestaurtinib' of Supplementary Table 1),run:Lestaurtinib_02438_R2,Plate:MR008): 286 nM
- potency estimated from few doses (RET; [2]): 304 nM
- potency estimated from few doses (RET; [3]): 248 nM
- potency estimated from few doses (RET; compound concentrations:100 nM and 1000 nM (sheet 'Lestaurtinib' of Supplementary Table 1),run:Lestaurtinib_02443_R3,Plate:MR009): 140 nM
- potency estimated from few doses (RET; compound concentrations:100 nM and 1000 nM (sheet 'Lestaurtinib' of Supplementary Table 1),run:Lestaurtinib_02473_R2,Plate:MR010): 244 nM
- potency estimated from few doses (RET; [4]): 60 nM
- potency estimated from few doses (RET; compound concentrations:100 nM and 1000 nM (sheet 'Lestaurtinib' of Supplementary Table 1),run:Lestaurtinib_02482_R1,Plate:MR011): 239 nM
- potency estimated from few doses (RET; [5]): 209 nM
- potency estimated from few doses (RET; [6]): 140 nM
- potency estimated from few doses (RET; [7]): 213 nM
- potency estimated from few doses (RET; [8]): 219 nM
- potency estimated from few doses (RET; compound concentrations:100 nM and 1000 nM (sheet 'Lestaurtinib' of Supplementary Table 1),run:Lestaurtinib_02496_R3,Plate:MR013): 141 nM
- potency estimated from few doses (RET; [9]): 277 nM
- potency estimated from few doses (RET; compound concentrations:100 nM and 1000 nM (sheet 'Lestaurtinib' of Supplementary Table 1),run:Lestaurtinib_02566_R3,Plate:MR014): 244 nM
- potency estimated from few doses (RET; compound concentrations:100 nM and 1000 nM (sheet 'Lestaurtinib' of Supplementary Table 1),run:Lestaurtinib_02572_R3,Plate:MR015): 307 nM
- potency estimated from few doses (RET; [10]): 242 nM
- potency estimated from few doses (RET; compound concentrations:100 nM and 1000 nM (sheet 'Lestaurtinib' of Supplementary Table 1),run:Lestaurtinib_02577_R2,Plate:MR016): 142 nM
- potency estimated from few doses (RET; compound concentrations:100 nM and 1000 nM (sheet 'Lestaurtinib' of Supplementary Table 1),run:Lestaurtinib_02577_R3,Plate:MR016): 218 nM
- potency estimated from few doses (RET; [11]): 142 nM
- potency estimated from few doses (RET; [12]): 235 nM
- potency estimated from few doses (RET; compound concentrations:100 nM and 1000 nM (sheet 'Lestaurtinib' of Supplementary Table 1),run:Lestaurtinib_02601_R3,Plate:MR018): 62.4 nM
- potency estimated from few doses (RET; compound concentrations:100 nM and 1000 nM (sheet 'Lestaurtinib' of Supplementary Table 1),run:Lestaurtinib_02606_R1,Plate:MR019): 211 nM
- potency estimated from few doses (RET; compound concentrations:100 nM and 1000 nM (sheet 'Lestaurtinib' of Supplementary Table 1),run:Lestaurtinib_02624_R1,Plate:MR020): 141 nM
- potency estimated from few doses (RET; compound concentrations:100 nM and 1000 nM (sheet 'Lestaurtinib' of Supplementary Table 1),run:Lestaurtinib_02624_R3,Plate:MR020): 229 nM
- potency estimated from few doses (RET; compound concentrations:100 nM and 1000 nM (sheet 'Lestaurtinib' of Supplementary Table 1),run:Lestaurtinib_02724_R1,Plate:MR021): 275 nM
- potency estimated from few doses (RET; compound concentrations:100 nM and 1000 nM (sheet 'Lestaurtinib' of Supplementary Table 1),run:Lestaurtinib_02724_R2,Plate:MR021): 268 nM
- potency estimated from few doses (RET; compound concentrations:100 nM and 1000 nM (sheet 'Lestaurtinib' of Supplementary Table 1),run:Lestaurtinib_02724_R3,Plate:MR021): 153 nM
- potency estimated from few doses (RET; compound concentrations:100 nM and 1000 nM (sheet 'Lestaurtinib' of Supplementary Table 1),run:Lestaurtinib_02741_R1,Plate:MR023): 279 nM
- potency estimated from few doses (RET; compound concentrations:100 nM and 1000 nM (sheet 'Lestaurtinib' of Supplementary Table 1),run:Lestaurtinib_02741_R2,Plate:MR023): 279 nM
- potency estimated from few doses (RET; compound concentrations:100 nM and 1000 nM (sheet 'Lestaurtinib' of Supplementary Table 1),run:Lestaurtinib_02741_R3,Plate:MR023): 315 nM
- potency estimated from few doses (RET; compound concentrations:100 nM and 1000 nM (sheet 'Lestaurtinib' of Supplementary Table 1),run:Lestaurtinib_02748_R1,Plate:MR024): 135 nM
- potency estimated from few doses (RET; compound concentrations:100 nM and 1000 nM (sheet 'Lestaurtinib' of Supplementary Table 1),run:Lestaurtinib_02748_R2,Plate:MR024): 269 nM
- potency estimated from few doses (RET; compound concentrations:100 nM and 1000 nM (sheet 'Lestaurtinib' of Supplementary Table 1),run:Lestaurtinib_02765_R1,Plate:MR026): 320 nM
- potency estimated from few doses (RET; compound concentrations:100 nM and 1000 nM (sheet 'Lestaurtinib' of Supplementary Table 1),run:Lestaurtinib_02765_R3,Plate:MR026): 323 nM
- potency estimated from few doses (RET; compound concentrations:100 nM and 1000 nM (sheet 'Lestaurtinib' of Supplementary Table 1),run:Lestaurtinib_02766_R3,Plate:MR027): 258 nM
- potency estimated from few doses (RET; compound concentrations:100 nM and 1000 nM (sheet 'Lestaurtinib' of Supplementary Table 1),run:Lestaurtinib_02768_R3,Plate:MR028): 135 nM
- potency estimated from few doses (RET; compound concentrations:100 nM and 1000 nM (sheet 'Lestaurtinib' of Supplementary Table 1),run:Lestaurtinib_02795_R2,Plate:MR022): 286 nM
- potency estimated from few doses (RET; compound concentrations:100 nM and 1000 nM (sheet 'Lestaurtinib' of Supplementary Table 1),run:Lestaurtinib_02795_R3,Plate:MR022): 300 nM
- potency estimated from few doses (RET; compound concentrations:100 nM and 1000 nM (sheet 'Lestaurtinib' of Supplementary Table 1),run:Lestaurtinib_02802_R1,Plate:MR029): 137 nM
- potency estimated from few doses (RET; compound concentrations:100 nM and 1000 nM (sheet 'Lestaurtinib' of Supplementary Table 1),run:Lestaurtinib_02802_R3,Plate:MR029): 34.2 nM
- potency estimated from few doses (RET; compound concentrations:100 nM and 1000 nM (sheet 'Lestaurtinib' of Supplementary Table 1),run:Lestaurtinib_03252_R1,Plate:MR032): 253 nM
- potency estimated from few doses (RET; compound concentrations:100 nM and 1000 nM (sheet 'Lestaurtinib' of Supplementary Table 1),run:Lestaurtinib_03260_R3,Plate:MR033): 277 nM
- potency estimated from few doses (RPS6KA4; compound concentrations:100 nM and 1000 nM (sheet 'Lestaurtinib' of Supplementary Table 1),run:Lestaurtinib_02339_R2,Plate:MR001): 873 nM
- potency estimated from few doses (RPS6KA4; compound concentrations:100 nM and 1000 nM (sheet 'Lestaurtinib' of Supplementary Table 1),run:Lestaurtinib_02339_R3,Plate:MR001): 1210 nM
- potency estimated from few doses (RPS6KA4; compound concentrations:100 nM and 1000 nM (sheet 'Lestaurtinib' of Supplementary Table 1),run:Lestaurtinib_02364_R2,Plate:MR002): 886 nM
- potency estimated from few doses (RPS6KA4; compound concentrations:100 nM and 1000 nM (sheet 'Lestaurtinib' of Supplementary Table 1),run:Lestaurtinib_02367_R1,Plate:MR003): 1240 nM
- potency estimated from few doses (RPS6KA4; compound concentrations:100 nM and 1000 nM (sheet 'Lestaurtinib' of Supplementary Table 1),run:Lestaurtinib_02367_R2,Plate:MR003): 1330 nM
- potency estimated from few doses (RPS6KA4; compound concentrations:100 nM and 1000 nM (sheet 'Lestaurtinib' of Supplementary Table 1),run:Lestaurtinib_02367_R3,Plate:MR003): 989 nM
- potency estimated from few doses (RPS6KA4; compound concentrations:100 nM and 1000 nM (sheet 'Lestaurtinib' of Supplementary Table 1),run:Lestaurtinib_02381_R1,Plate:MR004): 884 nM
- potency estimated from few doses (RPS6KA4; compound concentrations:100 nM and 1000 nM (sheet 'Lestaurtinib' of Supplementary Table 1),run:Lestaurtinib_02407_R1,Plate:MR005): 1340 nM
- potency estimated from few doses (RPS6KA4; compound concentrations:100 nM and 1000 nM (sheet 'Lestaurtinib' of Supplementary Table 1),run:Lestaurtinib_02407_R2,Plate:MR005): 1630 nM
- potency estimated from few doses (RPS6KA4; compound concentrations:100 nM and 1000 nM (sheet 'Lestaurtinib' of Supplementary Table 1),run:Lestaurtinib_02422_R1,Plate:MR006): 975 nM
- potency estimated from few doses (RPS6KA4; compound concentrations:100 nM and 1000 nM (sheet 'Lestaurtinib' of Supplementary Table 1),run:Lestaurtinib_02437_R1,Plate:MR007): 1320 nM
- potency estimated from few doses (RPS6KA4; [1]): 769 nM
- potency estimated from few doses (RPS6KA4; [2]): 1350 nM
- potency estimated from few doses (RPS6KA4; [3]): 864 nM
- potency estimated from few doses (RPS6KA4; [4]): 1240 nM
- potency estimated from few doses (RPS6KA4; compound concentrations:100 nM and 1000 nM (sheet 'Lestaurtinib' of Supplementary Table 1),run:Lestaurtinib_02482_R2,Plate:MR011): 1340 nM
- potency estimated from few doses (RPS6KA4; [5]): 924 nM
- potency estimated from few doses (RPS6KA4; compound concentrations:100 nM and 1000 nM (sheet 'Lestaurtinib' of Supplementary Table 1),run:Lestaurtinib_02487_R1,Plate:MR012): 680 nM
- potency estimated from few doses (RPS6KA4; [6]): 745 nM
- potency estimated from few doses (RPS6KA4; [7]): 950 nM
- potency estimated from few doses (RPS6KA4; [8]): 877 nM
- potency estimated from few doses (RPS6KA4; compound concentrations:100 nM and 1000 nM (sheet 'Lestaurtinib' of Supplementary Table 1),run:Lestaurtinib_02496_R2,Plate:MR013): 822 nM
- potency estimated from few doses (RPS6KA4; [9]): 1360 nM
- potency estimated from few doses (RPS6KA4; compound concentrations:100 nM and 1000 nM (sheet 'Lestaurtinib' of Supplementary Table 1),run:Lestaurtinib_02566_R2,Plate:MR014): 971 nM
- potency estimated from few doses (RPS6KA4; compound concentrations:100 nM and 1000 nM (sheet 'Lestaurtinib' of Supplementary Table 1),run:Lestaurtinib_02572_R2,Plate:MR015): 1240 nM
- potency estimated from few doses (RPS6KA4; [10]): 1370 nM
- potency estimated from few doses (RPS6KA4; [11]): 1210 nM
- potency estimated from few doses (RPS6KA4; [12]): 1330 nM
